Binding signal data for eight sequences are collected here from PMC7862700, “An all-to-all approach to the identification of sequence-specific readers for epigenetic DNA modifications on cytosine”.

What all share (assay): DAPPL (digital affinity profiling via proximity ligation, sequencing); 10 mM Tris-HCl pH 7.5, 50 mM NaCl, 1 mM DTT, 4% glycerol, room temperature, 30 min; GST-TFs on glutathione beads, 16-mer random dsDNA library, 0.1% formaldehyde crosslink after washing; high values mean tight binding
Details in all cases: protein: recombinant; tags: N-terminal GST; dsDNA, one strand shown

The target in one assay is T1, FLI1 (Homo sapiens, UniProt Q01543 1-452).
T1 sequence: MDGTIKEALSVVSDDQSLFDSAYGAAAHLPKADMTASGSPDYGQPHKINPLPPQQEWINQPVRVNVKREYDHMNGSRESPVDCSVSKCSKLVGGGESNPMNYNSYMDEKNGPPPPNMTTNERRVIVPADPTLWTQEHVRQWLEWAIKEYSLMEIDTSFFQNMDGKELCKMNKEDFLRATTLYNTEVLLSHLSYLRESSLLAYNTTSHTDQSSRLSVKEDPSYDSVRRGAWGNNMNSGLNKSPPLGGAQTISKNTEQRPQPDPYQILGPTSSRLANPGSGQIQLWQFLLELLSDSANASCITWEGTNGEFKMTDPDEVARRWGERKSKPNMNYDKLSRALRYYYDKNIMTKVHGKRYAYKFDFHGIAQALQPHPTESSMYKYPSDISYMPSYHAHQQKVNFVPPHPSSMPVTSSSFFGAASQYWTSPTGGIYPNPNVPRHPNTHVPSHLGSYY
In outline: (§1)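 After expression in yeast as GST fusions, human transcription factors were bound to glutathione beads, DNA-barcoded and mixed with a tag-only sample. The pools were incubated with 200 nmole of a 16-mer random double-stranded DNA library in Tris/NaCl/DTT/glycerol buffer (30 min, room temperature), washed and crosslinked with 0.1% formaldehyde. Proximity ligation with BsaI/T4 ligase ran for 1 h at 37 °C, before PCR amplification and sequencing on an Illumina NextSeq500. Binding signal is a hexamer's read frequency for a factor divided by its frequency for the tag-only sample.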

The target of another assay is T2, ELK1 (Homo sapiens, UniProt P19419 1-428).
T2 sequence: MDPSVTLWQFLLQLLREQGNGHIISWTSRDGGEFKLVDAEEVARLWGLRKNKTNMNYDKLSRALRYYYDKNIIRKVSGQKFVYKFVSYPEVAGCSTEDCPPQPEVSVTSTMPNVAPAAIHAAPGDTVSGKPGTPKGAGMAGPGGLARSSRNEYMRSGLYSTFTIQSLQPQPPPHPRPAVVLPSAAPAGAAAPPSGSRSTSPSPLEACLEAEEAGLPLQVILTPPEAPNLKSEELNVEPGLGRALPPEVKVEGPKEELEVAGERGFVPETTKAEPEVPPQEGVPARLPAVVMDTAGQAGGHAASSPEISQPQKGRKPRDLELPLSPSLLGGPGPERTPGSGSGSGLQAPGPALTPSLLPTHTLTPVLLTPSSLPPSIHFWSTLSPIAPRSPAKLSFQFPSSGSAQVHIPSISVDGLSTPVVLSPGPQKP
The essentials: as §1

The target in a further assay is T3, GABPA (Homo sapiens, UniProt Q06546 1-454).
T3 sequence: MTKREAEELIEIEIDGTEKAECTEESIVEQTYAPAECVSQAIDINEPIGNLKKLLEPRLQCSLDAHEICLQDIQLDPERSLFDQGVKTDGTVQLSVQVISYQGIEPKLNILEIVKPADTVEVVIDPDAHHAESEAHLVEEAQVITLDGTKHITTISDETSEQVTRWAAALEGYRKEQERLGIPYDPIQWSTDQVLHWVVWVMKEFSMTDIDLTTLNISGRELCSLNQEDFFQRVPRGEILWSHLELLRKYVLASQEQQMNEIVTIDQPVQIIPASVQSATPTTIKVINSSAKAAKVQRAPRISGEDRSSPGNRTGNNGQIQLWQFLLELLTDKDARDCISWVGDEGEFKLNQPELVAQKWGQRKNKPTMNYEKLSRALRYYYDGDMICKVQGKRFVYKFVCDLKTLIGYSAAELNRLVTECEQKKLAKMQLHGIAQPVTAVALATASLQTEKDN
The essentials:
as §1

The next assay concerns the target T4, ERG (Homo sapiens, UniProt P11308 1-479).
T4 sequence: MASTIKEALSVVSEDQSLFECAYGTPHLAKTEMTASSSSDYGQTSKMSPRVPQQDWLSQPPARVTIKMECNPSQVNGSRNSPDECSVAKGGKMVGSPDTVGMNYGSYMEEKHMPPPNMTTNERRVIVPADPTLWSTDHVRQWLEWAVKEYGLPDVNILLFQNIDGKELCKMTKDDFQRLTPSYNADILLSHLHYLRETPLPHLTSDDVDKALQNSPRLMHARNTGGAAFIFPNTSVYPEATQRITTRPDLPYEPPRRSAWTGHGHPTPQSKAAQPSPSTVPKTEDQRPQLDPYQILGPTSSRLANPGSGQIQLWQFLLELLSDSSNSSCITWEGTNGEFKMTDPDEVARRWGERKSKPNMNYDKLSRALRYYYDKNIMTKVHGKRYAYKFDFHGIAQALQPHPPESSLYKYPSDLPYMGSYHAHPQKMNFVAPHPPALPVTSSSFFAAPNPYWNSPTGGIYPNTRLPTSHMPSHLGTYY
The essentials:
as §1

Another assay concerns the target ELF1 (Homo sapiens, UniProt P32519 1-619). In outline:
as §1

The next assay concerns the target T5, EHF (Homo sapiens, UniProt Q9NZC4 1-300).
T5 sequence: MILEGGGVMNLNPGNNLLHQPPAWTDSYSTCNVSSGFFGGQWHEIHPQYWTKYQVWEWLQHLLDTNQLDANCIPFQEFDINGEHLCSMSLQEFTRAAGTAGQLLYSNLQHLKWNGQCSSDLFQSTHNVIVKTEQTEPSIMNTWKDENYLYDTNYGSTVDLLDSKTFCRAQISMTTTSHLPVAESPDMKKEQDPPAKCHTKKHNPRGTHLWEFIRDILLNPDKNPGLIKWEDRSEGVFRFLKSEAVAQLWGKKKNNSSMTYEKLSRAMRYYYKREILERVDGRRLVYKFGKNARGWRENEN
The essentials: as §1

A further assay addresses SPI1 (Homo sapiens, UniProt P17947 1-270). In outline: as §1
A further assay has as its target SPIB (Homo sapiens, UniProt Q01892 1-262). The essentials: as §1
Another assay has as its target T6, ELK3 (Homo sapiens, UniProt P41970 1-407).
T6 sequence: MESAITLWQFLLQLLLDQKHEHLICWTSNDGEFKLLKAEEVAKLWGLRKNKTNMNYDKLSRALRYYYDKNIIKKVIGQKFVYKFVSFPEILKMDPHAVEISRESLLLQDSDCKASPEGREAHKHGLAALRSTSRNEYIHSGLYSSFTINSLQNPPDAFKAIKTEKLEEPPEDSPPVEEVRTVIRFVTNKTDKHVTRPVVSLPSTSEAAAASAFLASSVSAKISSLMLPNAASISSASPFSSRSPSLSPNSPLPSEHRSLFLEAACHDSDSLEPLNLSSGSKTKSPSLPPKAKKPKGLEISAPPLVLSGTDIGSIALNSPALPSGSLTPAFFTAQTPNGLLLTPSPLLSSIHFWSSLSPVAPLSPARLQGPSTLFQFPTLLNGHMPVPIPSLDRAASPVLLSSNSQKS
In outline:
as §1

Sequence of ELF1 (P32519 whole entry): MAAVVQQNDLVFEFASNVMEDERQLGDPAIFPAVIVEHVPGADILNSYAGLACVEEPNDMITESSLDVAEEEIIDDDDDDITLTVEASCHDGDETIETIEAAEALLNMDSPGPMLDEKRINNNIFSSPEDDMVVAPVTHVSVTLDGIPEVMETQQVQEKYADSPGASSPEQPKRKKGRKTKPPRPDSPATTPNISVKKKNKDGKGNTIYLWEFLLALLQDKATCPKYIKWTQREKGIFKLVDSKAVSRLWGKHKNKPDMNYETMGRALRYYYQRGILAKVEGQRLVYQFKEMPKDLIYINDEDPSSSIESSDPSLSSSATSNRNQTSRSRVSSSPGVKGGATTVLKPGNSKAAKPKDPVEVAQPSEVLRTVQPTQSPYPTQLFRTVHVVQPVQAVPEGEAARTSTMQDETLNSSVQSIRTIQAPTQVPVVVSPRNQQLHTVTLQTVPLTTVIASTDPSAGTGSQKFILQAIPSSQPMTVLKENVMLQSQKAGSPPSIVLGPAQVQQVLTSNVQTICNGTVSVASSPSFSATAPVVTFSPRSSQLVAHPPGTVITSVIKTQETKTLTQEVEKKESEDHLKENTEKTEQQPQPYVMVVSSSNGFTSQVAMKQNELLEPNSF
Sequence of SPIB (Q01892 whole entry): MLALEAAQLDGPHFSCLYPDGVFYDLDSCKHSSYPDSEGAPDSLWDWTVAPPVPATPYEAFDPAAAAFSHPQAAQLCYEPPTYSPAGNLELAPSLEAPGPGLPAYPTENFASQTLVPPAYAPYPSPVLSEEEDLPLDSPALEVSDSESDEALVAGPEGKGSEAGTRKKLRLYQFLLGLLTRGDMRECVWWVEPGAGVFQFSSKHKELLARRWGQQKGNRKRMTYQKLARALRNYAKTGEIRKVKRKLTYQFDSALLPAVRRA

As for CACATC, the binding signal in the assay with FLI1 was 1.39 fold enrichment (6-mer frequency, TF over GST control); in the assay with ELK1 it was 1.45 fold enrichment (6-mer frequency, TF over GST control); in the assay with GABPA, 1.33 fold enrichment (6-mer frequency, TF over GST control); in the assay with ERG, 1.64 fold enrichment (6-mer frequency, TF over GST control); with ELF1, 1.4 fold enrichment (6-mer frequency, TF over GST control); with EHF, 1.5 fold enrichment (6-mer frequency, TF over GST control). Besides, the binding signal with SPI1 is 1.37 fold enrichment (6-mer frequency, TF over GST control); with SPIB it was 1.46 fold enrichment (6-mer frequency, TF over GST control); in the assay with ELK3, 1.61 fold enrichment (6-mer frequency, TF over GST control).
As for GGATGC, the binding signal with FLI1 was 1.11 fold enrichment (6-mer frequency, TF over GST control); with ELK1 it was 1.06 fold enrichment (6-mer frequency, TF over GST control); in the assay with GABPA, 1.1 fold enrichment (6-mer frequency, TF over GST control); in the assay with ERG it was 1.16 fold enrichment (6-mer frequency, TF over GST control); in the assay with ELF1, 1 fold enrichment (6-mer frequency, TF over GST control); with EHF, 1.24 fold enrichment (6-mer frequency, TF over GST control). For the same sequence, the binding signal is 1.11 fold enrichment (6-mer frequency, TF over GST control) with SPI1; 1.28 fold enrichment (6-mer frequency, TF over GST control) with SPIB; 1.23 fold enrichment (6-mer frequency, TF over GST control) in the assay with ELK3.
Turning to CACTGT, the binding signal is 1.12 fold enrichment (6-mer frequency, TF over GST control) with FLI1; 1.09 fold enrichment (6-mer frequency, TF over GST control) with ELK1; 1.17 fold enrichment (6-mer frequency, TF over GST control) with GABPA; 1.14 fold enrichment (6-mer frequency, TF over GST control) with ERG; 1.16 fold enrichment (6-mer frequency, TF over GST control) with ELF1; 1.19 fold enrichment (6-mer frequency, TF over GST control) with EHF. In addition, the binding signal is 1.11 fold enrichment (6-mer frequency, TF over GST control) with SPI1; 1.22 fold enrichment (6-mer frequency, TF over GST control) in the assay with SPIB; 1.03 fold enrichment (6-mer frequency, TF over GST control) with ELK3.
As for TTTGTC, the binding signal is 1.35 fold enrichment (6-mer frequency, TF over GST control) in the assay with FLI1; 1.21 fold enrichment (6-mer frequency, TF over GST control) with ELK1; 1.19 fold enrichment (6-mer frequency, TF over GST control) with GABPA; 1.19 fold enrichment (6-mer frequency, TF over GST control) with ERG; 1.26 fold enrichment (6-mer frequency, TF over GST control) with ELF1; 1.24 fold enrichment (6-mer frequency, TF over GST control) in the assay with EHF. Moreover, the binding signal with SPI1 was 1.23 fold enrichment (6-mer frequency, TF over GST control); with SPIB it was 1.16 fold enrichment (6-mer frequency, TF over GST control); in the assay with ELK3 it was 1.18 fold enrichment (6-mer frequency, TF over GST control).
As to ATACTT, the binding signal with FLI1 was 1.57 fold enrichment (6-mer frequency, TF over GST control); in the assay with ELK1 it was 1.6 fold enrichment (6-mer frequency, TF over GST control); with GABPA, 1.54 fold enrichment (6-mer frequency, TF over GST control); with ERG, 1.68 fold enrichment (6-mer frequency, TF over GST control); with ELF1, 1.61 fold enrichment (6-mer frequency, TF over GST control); in the assay with EHF, 1.71 fold enrichment (6-mer frequency, TF over GST control). Besides, the binding signal with SPI1 is 1.67 fold enrichment (6-mer frequency, TF over GST control); in the assay with SPIB, 1.48 fold enrichment (6-mer frequency, TF over GST control); in the assay with ELK3, 1.7 fold enrichment (6-mer frequency, TF over GST control).
As for GATGTC, the binding signal with FLI1 is 1.25 fold enrichment (6-mer frequency, TF over GST control); with ELK1 it was 1.37 fold enrichment (6-mer frequency, TF over GST control); with GABPA, 1.24 fold enrichment (6-mer frequency, TF over GST control); in the assay with ERG, 1.41 fold enrichment (6-mer frequency, TF over GST control); in the assay with ELF1 it was 1.22 fold enrichment (6-mer frequency, TF over GST control); in the assay with EHF, 1.31 fold enrichment (6-mer frequency, TF over GST control). The binding signal in the assay with SPI1 was 1.23 fold enrichment (6-mer frequency, TF over GST control); with SPIB, 1.37 fold enrichment (6-mer frequency, TF over GST control); with ELK3 it was 1.19 fold enrichment (6-mer frequency, TF over GST control).
For ATCAAT, the binding signal with FLI1 was 1.12 fold enrichment (6-mer frequency, TF over GST control); in the assay with ELK1 it was 1.01 fold enrichment (6-mer frequency, TF over GST control); with GABPA it was 1.16 fold enrichment (6-mer frequency, TF over GST control); with ERG, 1.04 fold enrichment (6-mer frequency, TF over GST control); in the assay with ELF1, 1.15 fold enrichment (6-mer frequency, TF over GST control); with EHF, 1.02 fold enrichment (6-mer frequency, TF over GST control). Also, the binding signal is 1.06 fold enrichment (6-mer frequency, TF over GST control) with SPI1; 1.07 fold enrichment (6-mer frequency, TF over GST control) in the assay with SPIB; 1.06 fold enrichment (6-mer frequency, TF over GST control) in the assay with ELK3.
In the case of ACTGAC, the binding signal with FLI1 was 1.13 fold enrichment (6-mer frequency, TF over GST control); with ELK1, 1.14 fold enrichment (6-mer frequency, TF over GST control); with GABPA it was 1.22 fold enrichment (6-mer frequency, TF over GST control); with ERG, 1.17 fold enrichment (6-mer frequency, TF over GST control); with ELF1, 1.22 fold enrichment (6-mer frequency, TF over GST control); with EHF, 1.16 fold enrichment (6-mer frequency, TF over GST control). The binding signal with SPI1 was 1.26 fold enrichment (6-mer frequency, TF over GST control); with SPIB it was 1.21 fold enrichment (6-mer frequency, TF over GST control); with ELK3, 1.11 fold enrichment (6-mer frequency, TF over GST control).
